Rows were chosen to be rich in hits. Some 11% of all compounds tested hit in one or more screens of this group.
JMJD2A Tudor: inhibitors of human JMJD2A Tudor domain. AlphaScreen JMJD2A-Tudor / H3K4me3 peptide binding. Potency, µM (doses to about 114 µM), inactives show at the highest dose activity change, negative = inhibition, hits mostly inhibitors. 390,000 compounds, 4.4% hits; note: % is set by controls: 0 for no effect and ±100 for the full control effect; nearly all actives have a fitted effect of over 50% in size
BAZ2B inh: BAZ2B (human) inhibition; Potency, µM (series often up to 114 µM), inactives show at the top dose activity change, negative = inhibition, hits mostly inhibitors; Q9UIF8; 360,000 compounds, 4.4% hits; AlphaScreen BAZ2B-H3K14Ac peptide displacement; AID 504333; note: % is set by controls: 0 for no effect and ±100 for the full control effect; nearly all actives have a fitted effect of over 60% in size
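Inhibition is scored as reduced AlphaScreen emission. The BAZ2B/b-H3(5-23)K14Ac complex (50 nM each) in PBS pH 7.4, 0.01% Tween-20 meets compound (up to 110 uM) for 30 min at RT before bead addition.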
HP1b chromo inh: HP1-beta chromodomain-methylated histone interaction inhibition. P83916. AlphaScreen HP1-beta / biotin-H3K9me3 peptide binding. Potency, µM (top dose mostly 114 µM), inactives show top-dose activity change, negative = inhibition, usual class: inhibitors. 390,000 compounds, 0.56% hits; note: nearly all actives have a fitted effect of over 70% in size
Target sequence (P83916 whole entry, looked up): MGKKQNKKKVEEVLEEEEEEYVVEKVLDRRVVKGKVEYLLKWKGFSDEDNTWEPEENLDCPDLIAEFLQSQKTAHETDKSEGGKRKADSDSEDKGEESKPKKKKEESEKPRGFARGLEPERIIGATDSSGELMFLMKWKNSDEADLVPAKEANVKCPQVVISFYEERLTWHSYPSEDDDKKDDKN
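Compound inhibition of the preformed complex between 50 nM HP1-beta and 50 nM biotinylated H3K9me3 peptide was read by AlphaScreen. Buffer was PBS pH 7.4 with 0.01% Tween-20. Incubations ran 30 min at room temperature, with 10 ug/mL donor/acceptor beads.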
L3MBTL1 inh: inhibitors of human L3MBTL1. Potency, µM (doses to about 57.1 µM), for inactives: at the highest dose activity, negative = inhibition, hits mostly inhibitors. 230,000 compounds, 0.66% hits. AlphaScreen L3MBTL1–H3K9me1 peptide binding. Q9Y468. AID 485360; note: % is set by controls: 0 for no effect and ±100 for the full control effect; nearly all actives have a fitted effect of over 60% in size
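AlphaScreen proximity signal between nickel-chelate acceptor and streptavidin donor beads (final 10 ug/mL) reports binding of 50 nM L3MBTL1 to 75 nM biotin-H3 K9me1 peptide; complex incubated with compounds 30 min at room temperature; cefsulodin titration as control.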
G9a inh: inhibitors of human histone lysine methyltransferase G9a. Q96KQ7. G9a H3K9 monomethylation, AlphaScreen, 2 h. Potency, µM (highest dose often 102 µM), for inactives: top-dose activity, negative = inhibition, most hits filed as inhibitors. 350,000 compounds, 8.8% hits; note: % is set by controls: 0 for no effect and ±100 for the full control effect; nearly all actives have a fitted effect of over 75% in size
Target sequence (Q96KQ7 913-1193 limits assumed): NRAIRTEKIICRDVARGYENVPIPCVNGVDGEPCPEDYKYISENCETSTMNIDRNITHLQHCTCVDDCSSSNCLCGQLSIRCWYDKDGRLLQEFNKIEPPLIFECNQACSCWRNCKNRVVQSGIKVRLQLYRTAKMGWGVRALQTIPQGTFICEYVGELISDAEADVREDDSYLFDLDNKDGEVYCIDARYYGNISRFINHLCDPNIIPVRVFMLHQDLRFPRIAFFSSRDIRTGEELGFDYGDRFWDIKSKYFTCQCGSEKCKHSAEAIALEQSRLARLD
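Using a bead-based AlphaScreen, monomethylated H3K9 product from 2 h room-temperature reactions (G9a 20 nM, peptide 500 nM, SAM 20 uM) was detected with 0.5 ug/mL rabbit anti-H3K9me1 antibody.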
An asterisk follows results filed as active; ? = inconclusive; nt = not tested or not shown; [ ] = remark or other dose. Calls come from the whole dose curve; as a rule, active = well fitted inhibition curve with a large enough effect; inconclusive = small, poorly fitted or top-dose-only effect; inactive = no such curve, though single readings can be large or run the other way. Potency is the fitted concentration of half-maximal effect.

SMILES | JMJD2A Tudor | BAZ2B inh | HP1b chromo inh | L3MBTL1 inh | G9a inh
Cc1nc2nc(C)n(-c3ccccc3)c2s1 | -28% | -2% | 14% | 3% | 13µM*
CC(C)Oc1ccc(C2c3c(oc4ccccc4c3=O)C(=O)N2CCCN2CCOCC2)cc1 (centres undefined) | -23% | ? | 8% | nt | ?
Cc1ccccc1NC(=O)CCn1nc(-c2ccccc2)c2ccccc2c1=O | -7% | 2% | -9% | nt | -3%[59 µM]
O=C(O)c1cc(-c2ccccc2)n(-c2ccc(Cl)cc2Cl)n1 | -6% | -1% | 26% | nt | 11%
COc1ccc(Cl)cc1NC(=O)CCc1c(C)nc2c(c1C)c(=O)n(C)c(=O)n2C | -3% | -23% | 34% | nt | -5%[59 µM]
COc1cc(/C=C/C(=O)c2ccc(C)c([N+](=O)[O-])c2)cc(OC)c1O | -26% | -25% | 0% | -2% | 45µM*
CCOc1cc(NCc2ccccc2)c2ncn(C(C)C)c2c1 | 50µM* | nt | ? | ? | nt
CC(C)(C)OC(=O)N1CCC[C@H]1c1nnc(SCc2ccccc2F)o1 | 3% | 4% | 53% | 3% | 50µM*
O=C(c1cccc(Cl)c1)N1c2ncnn2C2(CCCCC2)[C@@H]2CCCC[C@@H]21 | -7% | -1% | 8% | nt | -7%[59 µM]
O=C1Nc2ccc(I)cc2/C1=C/c1cc(Br)c(O)c(Br)c1 | nt | nt | nt | nt | 21µM*
CCN(CC)CCNC(=O)C(=O)Nc1c2c(nn1-c1ccc(F)cc1)CSC2 | -9% | -5% | 29% | nt | -37%[59 µM]
N#CC1(NC(=O)COc2cc(F)ccc2[N+](=O)[O-])CCCCC1 | 0% | 13% | 26% | -2% | ?
Cc1cc(-c2n[nH]c(=S)n2Cc2ccco2)nn1C | 6.3µM* | -33% | 11% | -2% | 8.9µM*
Cc1cccc(N2CCN(C3(c4ccccc4)C(=O)c4ccccc4C3=O)CC2C)c1 (centres undefined) | ? | 8.9µM* | ? | nt | 8.9µM*
CCCCCNc1nc(NCCCO)c(C#N)c2c1CN(C)CC2 | -33% | -9% | 15% | nt | 20%[12.7 µM]
CCOc1ccc(NC(=O)Cn2cc(C(=O)c3ccc(C)c(C)c3)c(=O)c3cc4c(cc32)OCCO4)cc1 | -14% | -4% | 17% | nt | -40%[59 µM]
O=C(N=Nc1c(O)[nH]c2ccccc12)c1cc(-c2cccs2)[nH]n1 | -31% | 50µM* | 13% | nt | nt
O=C(CN1CCCCCC1)Nc1nc2ccccc2s1 | 22µM* | nt | ? | nt | nt
CC(C)(C)NC(=S)NC(=O)C12CCC3CC(CC(C3)C1)C2 | ? | 71µM* | 3% | -7% | -34%
Cc1cc(N/N=C2/CCCc3ccccc32)nc2ccccc12 | ? | ? | 18% | 8% | 50µM*
COc1ccc(S(=O)(=O)N2CCOCC2)cc1NC(=O)CSc1nc(C)c(C)c(C)n1 | -26% | nt | 31% | 8% | nt
COC(=O)c1ccccc1NC(=O)CSc1nc2ccsc2c(=O)n1CCC(C)C | -23% | 4% | 31% | nt | 16%[59 µM]
CCOC(=O)C1=C(C)OC(N)=C(C#N)C1c1ccc(C)o1 (centres undefined) | -22% | -22% | 44% | nt | ?
CCN(CC)C(=O)C1CCCN(Cc2ccc3ccccc3c2)C1 (centres undefined) | 22µM* | ? | 3% | -4% | ?
O=[N+]([O-])c1cc(-c2n(-c3ccccn3)c3ccccc3[n+]2-c2ccccn2)ccc1Cl | -34% | 45µM* | -7% | -12% | 50µM*
SMILES | JMJD2A Tudor | BAZ2B inh | HP1b chromo inh | L3MBTL1 inh | G9a inh
O=C1N/C(=N/Nc2ccccc2)S/C1=C\c1ccccc1 | 45µM* | 40µM* | ? | -28% | 7.9µM*
CC(=O)N1N=C(c2ccc3ccccc3c2)OC1(C)C | 17% | 10% | 72% | 1% | 13%[59 µM]
Cc1cccc(/C=N/n2c(-c3cc(-c4ccccc4)n[nH]3)n[nH]c2=S)c1 | 79µM* | -39% | ? | -19% | 1.6µM*
Cc1cc(C)nc(SCc2nc3nc(C)cc(C)n3c2Br)n1 | -9% | -19% | 24% | 3% | 50µM*
Cc1cc(=O)[nH]c2ccccc12 | -8% | -4% | 60% | 6% | -12%[59 µM]
CCOCc1c(C(=O)NCC(c2ccco2)N2CCCC2)oc2ccccc12 (centres undefined) | -31% | nt | 12% | -14% | nt
O=C(CSc1nc2ccccc2c2nc(-c3ccccc3)nn12)Nc1ccc(F)cc1 | -22% | -5% | 42% | nt | 9%[59 µM]
Cc1ccc(Nc2ncc(C(=O)N3CCN(c4ccc(F)cc4)CC3)c3ccccc23)cc1Cl | 5% | -2% | 18% | nt | ?
Cc1ccc(NC(=S)Nc2cccc3cnccc23)cc1C | -34% | -36% | ? | -23% | -4%[12.7 µM]
O=C(NCSc1ccncn1)c1ccccc1 | 20µM* | ? | -25% | 6% | ?
O=C(CCN1C(=O)c2ccccc2Sc2ncccc21)Nc1ccc(F)cc1 | -31% | -35% | 10% | nt | ?
Cc1ccc(CNC(=O)C(C(C)C)N2Cc3ccccc3C2=O)cc1 (centres undefined) | -16% | 2% | 22% | nt | 5%[59 µM]
Cc1ccc(Nc2nnc(SC3CCOC3=O)s2)cc1 (centres undefined) | -18% | 10% | 29% | 8% | 10µM*
CCOc1ccc(CN2C(=O)c3ccccc3Sc3ccc(C(=O)OC)cc32)cc1 | -24% | 3% | 17% | nt | 13%[59 µM]
CCSc1nc2c([nH]1)c(=O)n(C)c(=S)n2C | 5µM* | nt | ? | nt | nt
COc1ccc(/C=C2\SC(=S)N(CCC(=O)Nc3cccc(C(=O)O)c3)C2=O)cc1 | ? | ? | 4% | -5% | nt
COc1ccc(-c2nc(C)ncc2N=Nc2ccccc2)cc1 | 45µM* | 11µM* | -80% | ? | ?
Cc1cccc(C)c1OCCCn1ccnc1 | 25µM* | ? | ? | 22% | nt
NCCNc1ccc([N+](=O)[O-])c(Sc2nc3ccccc3[nH]2)c1 | ? | -39% | -5% | -3% | ?
CCC12CN3CC(C)(CN(C1)C3c1c[nH]c3ccc(OC)cc13)C2=O (centres undefined) | -27% | ? | 10% | nt | ?
Cc1ccc(Nc2nc(NCc3ccco3)nc3nccnc23)cc1 | -7% | nt | 34% | nt | nt
O=C(CCc1n[nH]c(=O)[nH]c1=O)N/N=C/c1ccco1 | -31% | 50µM* | 19% | -6% | ?
COc1ccc(N2CCN(CC(O)COc3ccc([N+](=O)[O-])cc3)CC2)cc1 (centres undefined) | ? | -36% | 7% | 2% | ?

Bioassay records as filed in PubChem BioAssay.
